RXFP1 ag – qHTS Assay for Agonists of the Relaxin Receptor RXFP1; Potency, µM (top dose mostly 57.5 µM), without a hit: at the top dose activation, hits mostly activators; Relaxin receptor 1 (Homo sapiens), Q9HBX9; 0.3% of 370,000 active; HEK293T-RXFP1 cAMP TR-FRET, 30 min; response scale: percent of porcine relaxin response, buffer zero; active = well fitted activation curve with a large enough effect; inconclusive = small, poorly fitted or top-dose-only effect; also: potency is read from the fitted curve at half-maximal effect; nearly all actives have a fitted effect of over 60% in size
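HEK293T cells stably expressing RXFP1 were pretreated with the PDE4 inhibitor Ro 20174, exposed to compounds for 30 min at 37C, lysed, and cAMP was read by TR-FRET. Data normalized to buffer (basal) and 29 nM porcine relaxin (100%).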
pAkt inh – HTS Assay for Inhibitors of Akt Phophorylation: Primary Screen; activity change, % for hits at 50 µM; 0.32% of 360,000 active; Neuro2A IGF-stimulated pAkt S473 HTRF, 20 min; active compounds read low; in the data active = activity change below about -80%; inconclusive = mostly about -51% to -80%
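Neuro2A cells in DMEM with 0.5% FBS, overnight at 37 deg C, given compound at single 50 µM final, then IGF (6 nM final) for 20 min at 37 deg C. Lysed; phospho-Akt Ser473 by HTRF after 24 h, 665/615 ratio.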
RXFP1 antag – qHTS Assay for Antagonists of the Relaxin Receptor RXFP1 | HEK293-RXFP1, relaxin-stimulated cAMP HTRF, 30 min; active compounds read low | activity change, negative = inhibition, % at 57.5 µM | 0.59% of 350,000 active | AID 1259400, 2018;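 active = activity change of -60% or lower, but not beyond a set lower limit; inconclusive = change between -60% and -40%, or beyond the set limit; inactive = change above -40%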
KCNH2 3.1 block – qHTS for Inhibitors of KCHN2 3.1: Mutant qHTS | U2OS KCNH2 3.1, thallium flux FluxOr; active compounds read low | activity change, % (tested at about 1.8 µM) | Potassium voltage-gated channel subfamily H member 2, brain isoform KCNH2 3.1 (human) | 0.95% of 340,000 active;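 active = maximum activity change below -70%; inconclusive = maximum activity change from -70% to -50%; inactive = maximum activity change above -50%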;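 also: thallium influx rate constant from kinetic fluorescence after stimulation buffer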
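Thallium flux read-out: FluxOr dye with Red40 quencher in HBSS/HEPES, 45 min at RT. Rate constants from kinetic reads were normalized to positive and negative DMSO controls. Cells: U2OS virally expressing the 3.1 isoform.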
hERG WT inh – qHTS for Inhibitors of KCHN2 3.1: Wildtype qHTS; Voltage-gated inwardly rectifying potassium channel KCNH2 (Homo sapiens), Q12809; U2OS, BacMam KCNH2, thallium flux FluxOr; active compounds read low; activity change, % at 1.84 µM; 0.37% of 340,000 active;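 active = maximum activity change below -70%; inconclusive = maximum activity change between -70% and -50%; inactive = maximum activity change above -50%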
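U2OS cells were transduced with wild-type KCNH2 virus (2.03 x 10^8 / mL) for 4 h at room temperature, then cultured overnight at 37 C. Thallium flux was read with FluxOr dye. Rate constants were normalized to DMSO controls.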
Active calls of the source: *; i = inactive; ? = inconclusive; nt = not tested or not shown. Hits are enriched below; roughly 1.7% of the tested compounds scored in any of these assays. % is scaled to controls: 0 for no effect and ±100 for the full control effect.

SMILES | RXFP1 ag | pAkt inh | RXFP1 antag | KCNH2 3.1 block | hERG WT inh
CC1=NN(C(N)=S)C(=O)C1N=Nc1c(Br)cc(Br)cc1Br (stereo not drawn) | -3% | i | -64* | 31 | -17
N#CC1C(=O)c2ccccc2C1c1ccccc1 (stereo not drawn) | nt | i | -92* | 3 | -15
O=C(NCC(F)(F)F)c1[nH]c(C(F)(F)F)nc1-c1ccccc1 | nt | i | nt | nt | nt
CCCS(=O)(=O)NC(=O)C1(C)CCCN(C(=O)c2ccc(OC)cc2)C1 (stereo not drawn) | nt | i | nt | nt | nt
COc1ccc(-c2cc(C3CCN(Cc4ccc([N+](=O)[O-])cc4)CC3)[nH]n2)cc1 | 0% | i | -8 | -112* | -87*
Cc1cccc(-c2cc3nc(C)cc(C)n3n2)c1 | -1% | i | -5 | -19 | -6
N#C/C(=C/Nc1ccccc1)c1ccsc1 | -1% | i | -22 | -18 | 4
Cc1cccc(N2CCN(CC(O)COc3ccccc3)CC2)c1 (stereo not drawn) | nt | i | -4 | -2 | 42
Cc1ccc(Sc2cc(C(=O)NCCN(C)C)c3ccccc3n2)cc1 | -1% | i | 1 | -96* | 6
NS(=O)(=O)c1ccc(CCNCc2cc(Br)ccc2OCc2ccccc2)cc1 | 0% | i | -4 | -70* | -28
N=c1n(CCN2CCCC2)c2ccccc2n1CC(O)c1ccco1 (stereo not drawn) | 4% | i | 3 | -18 | 22
COC(=O)c1sc(N2C(=O)C(O)=C(C(=O)c3ccc(C)o3)C2c2ccc(F)cc2)nc1C (stereo not drawn) | 8.9µM* | i | -12 | -8 | -9
COc1ccc(CN2CCC(N(CCc3ccccc3)Cc3ccccc3)CC2)c(OC)c1 | -1% | i | ? | -107* | -72*
CCN(C(=O)c1ccc(=O)n(C)n1)c1c(N)n(Cc2ccccc2)c(=O)[nH]c1=O | nt | i | -4 | -92* | -1
O=C(O)CCc1nc2ccccc2[nH]1 | nt | nt | 11 | nt | nt
COC(=O)CSc1ncc(S(=O)(=O)c2ccccc2)c(=O)[nH]1 | 4% | i | 20 | -131* | 5
c1ccc2c(C3=NNC(=NC4CCCCC4)SC3)c[nH]c2c1 | -1% | i | -2 | -86* | 4
Cc1ccccc1OCCN1CCC(Cc2ccccc2)CC1 | 0% | i | -17 | 0 | -9
COc1ccc(NC(=S)NCc2ccccc2)c(OC)c1 | 0% | i | -73* | 27 | 2
O=C(COC(=O)C1CCCC1)Nc1cccc(Cl)c1Cl | nt | i | -74* | -5 | 2
CC1CCN(C(=O)CSc2nc3cccnc3n2C)CC1 | 2% | i | 4 | 16 | -10
Cc1nc(C)c(C(=O)O)s1 | 0% | i | 18 | 9 | 7
COc1cccc(NC(=O)CN2C(=O)COc3ccc(S(=O)(=O)N4CCCCCC4)cc32)c1 | 4% | i | -3 | -111* | -2
Cc1ccc(SCC(=O)N(C)CC(=O)Nc2cccc(F)c2)cc1 | 1% | i | -11 | -3 | 0
O=C(NCC1CC1(Cl)Cl)Nc1ccc(Cl)c(Cl)c1 (stereo not drawn) | -3% | i | -67* | -8 | -3
COc1ccc(NC(=O)c2cc([N+](=O)[O-])ccc2N2CCCC2)cc1 | 1% | i | 9 | 0 | 0
CCCCCCSc1cc(-c2nc3cc(C)ccn3c2NCCCC)ccc1OC | 8% | i | nt | -111* | -80*
O=C(Nc1ccccn1)c1ccc(Br)s1 | 7% | i | -1 | -9 | 3
